SUMO Mot1 rescue: SUMOylation pathway inhibition by Mot1-301 growth rescue; 1% of 320,000 active; growth rescue, % at 18.8 µM; S. cerevisiae Mot1-301 growth rescue, ATP luminescence, 38.5C; percent above DMSO median, 100 means doubled;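 active = every valid replicate shows activation above 250% relative to neutral control wells; inactive = the rest, any valid replicate at or below 250%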;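 also: OY570 slx delta 5 strain wells were the positive control but not used for scaling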
TIM10 inh: TIM10 yeast growth inhibition; S. cerevisiae TIM10 strain growth, BacTiter-Glo luminescence, 24 h; inhibition, % at 10 µM; 1.4% of 330,000 active;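 active = inhibition of 40% or more at the single tested concentration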;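 also: wild-type TIM10 isogenic control strain grown at permissive 25 °C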
PfHsp90 yeast 2: inhibits growth of yeast expressing Plasmodium falciparum Hsp90; AID 504621; 0.32% of 310,000 active; inhibition, % at 9.4 µM; S. cerevisiae expressing PfHsp90, BacTiter-Glo ATP, 48 h; yeast lacking PDR1 and PDR3 efflux regulators;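 active = every replicate shows inhibition above about 80%, whatever the replicate mean, limit read from the data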;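 also: 0% = DMSO neutral controls and 100% = 20 µM radicicol positive controls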
tim23-1 inh: growth inhibitors of tim23-1 mutant yeast | S. cerevisiae tim23-1 growth, BacTiter-Glo luminescence, 24 h | inhibition, % at 20 µM | 1.3% of 330,000 active | AID 463212;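 active = growth inhibition of the mutant yeast at or above 50%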;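 also: temperature-sensitive mutant grown at 25 °C; plate controls were DMSO-treated mutant yeast for no effect and medium wells lacking yeast for full effect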
tim10-1 inh: inhibits growth of tim10-1 mutant yeast. S. cerevisiae tim10-1 ts strain growth, BacTiter-Glo, 24 h. inhibition, % at 20 µM. 2.2% of 330,000 active;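 active = inhibition of at least 40%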;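 also: mutant grown at 25 °C; 0% = DMSO wells with yeast and 100% = wells holding no yeast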
Mot1 SUMO dose: inhibits SUMO pathway, affecting Mot1-301 yeast growth | shares compounds with SUMO Mot1 rescue | S. cerevisiae Mot1-301 galactose growth, ATP luminescence, 24 h; -100 = growth of slx-deleted rescue strain | growth activity, percent, % at 42 µM | 2,300 tested, under 10 active | AID 493004;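 active = Signal drops as the depositor expects, and the fitted half-maximal dose is no more than ten times the top valid tested dose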;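 also: more negative values mean stronger growth rescue toward the control strain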
* hit, by the source's call; / = not tested or not shown; + = active, no number. The list is not random: actives were taken first. Their share in the collection is about 4.4%.

SMILES | SUMO Mot1 rescue | TIM10 inh | PfHsp90 yeast 2 | tim23-1 inh | tim10-1 inh | Mot1 SUMO dose
O=C(OCC(=O)N1CCN(Cc2ccccc2)CC1)c1ccc(Cl)cc1 | 450* | -14 | 6 | -157 | -30 | 1
COc1ccc(NC(=O)Cn2c(=O)cnc3ccccc32)cc1S(=O)(=O)N1CCCCC1 | 428* | -4 | -20 | -2 | -9 | 0
Cc1cccc(NC(=O)CSc2nnc(C)c(C)n2)c1 | -15 | -4 | -4 | 13 | 15 | /
COc1ccc(CCN(C)C(=S)Nc2cccc(C)c2)cc1OC | -1 | 6 | 27 | 7 | 6 | /
O=C(Nc1ccc2c(c1)OCCO2)c1cc(F)c(F)cc1Cl | -18 | -6 | 5 | 13 | -9 | /
c1ccc(COc2ccc(OCCCN3CCCC3)cc2)cc1 | 4 | -2 | -23 | 20 | -14 | /
O=C(Nc1cc([N+](=O)[O-])ccc1C(=O)NCCN1CCOCC1)c1ccccc1 | -7 | -3 | -1 | -10 | -6 | /
COC(=O)C1CCN(S(=O)(=O)Cc2ccccc2)CC1 | 689* | -8 | 4 | -4 | -19 | 0
CC1CCN(C(=O)CN(Cc2ccc(F)cc2)S(C)(=O)=O)CC1 | -7 | 6 | -7 | 15 | 21 | /
Cc1ccccc1C(=O)N1CCC(C(=O)Nc2ccccc2N2CCCC2)CC1 | 3 | -2 | / | 4 | -9 | /
O=C(COC(=O)C1C2CC3OC(=O)C1C3C2)Nc1ccc(Cl)cc1 (centres undefined) | 219 | 12 | 0 | 14 | 1 | /
COc1ccccc1NC(NC(=O)c1ccco1)C(=O)c1ccccc1 (centres undefined) | 839* | -5 | -6 | -10 | 0 | 0
CC1=C(C#N)c2nc(N)c(C#N)c(C)c2/C1=C\c1ccc(-c2ccccc2C(=O)O)o1 | / | / | -22 | / | / | /
Cn1c(=O)nc2n(Cc3ccccc3)c3ccccc3cc-2c1=O | 417* | 8 | -1 | -3 | 15 | -1
CCCCCC(=O)Nc1cccc(C2=NOC3(C2)C[C@@H](C(N)=O)N(C(=O)c2ccc(OC)cc2)C3)c1 (some centres undefined) | 6 | -1 | 22 | -7 | -5 | /
CN(C(=O)c1ccc(-c2nn(C)c(=O)c3ccccc23)cc1)C1CCCCC1 | 736* | 20 | -33 | 38 | 20 | 0
COCCN(C(=O)c1cc(Cl)nc2ccccc12)c1c(N)n(Cc2ccccc2)c(=O)[nH]c1=O | 20 | 6 | 30 | 4 | 17 | /
COc1ccc(C(=O)N/C(=C\c2cc(OC)c(OC)cc2[N+](=O)[O-])C(=O)NCCO)cc1 | 993* | -12 | -7 | -10 | -7 | 0
Cc1ccc(NC(=O)CCS(=O)(=O)c2ccc3nc(C)sc3c2)cc1 | 524* | -1 | 23 | -1 | -6 | 0
CCN(CC)CCCN(Cc1cc2cc(OC)ccc2[nH]c1=O)C(=O)Nc1ccc(F)cc1 | 463* | -6 | 3 | 15 | -12 | 0
Cn1c2ccccc2c2nnc(SCC(N)=O)nc21 | -12 | -23 | -15 | 7 | 14 | /
O=C(CSc1ncccc1C(=O)O)NC1CCCCC1 | 420* | 2 | 7 | 2 | 12 | 1
CCOc1ccc(C(=O)NC2CCN(C(=O)Nc3ccc(F)cc3)CC2)cc1 | 4 | 7 | 4 | 0 | -20 | /
COc1ccc(NC(=O)COc2cc(C)cc(C)c2)cc1S(=O)(=O)N1CCCCC1 | 530* | -30 | 6 | -20 | -15 | 1
c1ccc(-c2nc(NCc3ccco3)c3ccccc3n2)nc1 | 505* | 19 | -41 | 3 | 31 | 0
COc1ccc(NC(=O)C2CCCN2S(=O)(=O)c2cccc3cccnc23)cc1OC (centres undefined) | 414* | 9 | -18 | 15 | 1 | 0
O=C(NC1CCCCCC1)C1CCN(S(=O)(=O)c2cccc3cccnc23)CC1 | 561* | 14 | 0 | 10 | -3 | 1
Cc1ccc(CN2CCN(/N=C/c3cc(Br)ccc3F)CC2)cc1 | 203 | 5 | 18 | 20 | 7 | /

Bioassay records deposited in PubChem BioAssay by several laboratories.
